This passage reports IC50 results from PubChem BioAssay AID720649 (The Scripps Research Institute Molecular Screening Center, 2013).

Each structure is given as a SMILES string. The list shows a part of the results. Calls of active or inactive are those of the source. The rule behind the calls is not given here.

This experiment can be described thus: TO-PRO-1 dye complex inhibitors on d(CAG) DNA, dose response, counter-screen, biochemical, fluorescence, late stage (AID 720649). Conditions: d(CAG) DNA duplex TO-PRO-1 dye displacement.

Regarding `O=C1CC(=O)N(Cc2ccccc2)C(=O)N1CCCCCCN1C(=O)CC(=O)N(Cc2ccccc2)C1=O`, the 50% inhibitory concentration (IC50) is 6.7 µM (active).

Broadly, the IC50 is the concentration that gives 50% inhibition.
